Reference: the supplement of paper PMC11001985

Compound: C#CCNC(=O)CCSSCCC(=O)NCCc1ccc(C=O)c(C=O)c1
Assay: lysine labeling ratio R10:1 (500 µM / 50 µM probe), SILAC-ABPP in living cells; higher = lower intrinsic lysine reactivity toward the probe, active = 2 or less
Settings: HeLa; probe concentrations 500 vs 50 µM
Method in brief: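 In PBS at room temperature, living HeLa cells grown with SILAC light or heavy labels were treated with 50 µM or 500 µM of an alkyne-tagged, disulfide-linked lysine probe, with label swaps in both directions. Analysis was by LC-MS/MS on a TIMS-TOF Pro after click to biotin-azide, neutravidin capture and DTT release. For each lysine, R is the median across forward and reverse replicates of the filtered median high-probe/low-probe MS1 peptide ratio, capped at 20.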

UniProt P32004, sequence (P32004 whole entry): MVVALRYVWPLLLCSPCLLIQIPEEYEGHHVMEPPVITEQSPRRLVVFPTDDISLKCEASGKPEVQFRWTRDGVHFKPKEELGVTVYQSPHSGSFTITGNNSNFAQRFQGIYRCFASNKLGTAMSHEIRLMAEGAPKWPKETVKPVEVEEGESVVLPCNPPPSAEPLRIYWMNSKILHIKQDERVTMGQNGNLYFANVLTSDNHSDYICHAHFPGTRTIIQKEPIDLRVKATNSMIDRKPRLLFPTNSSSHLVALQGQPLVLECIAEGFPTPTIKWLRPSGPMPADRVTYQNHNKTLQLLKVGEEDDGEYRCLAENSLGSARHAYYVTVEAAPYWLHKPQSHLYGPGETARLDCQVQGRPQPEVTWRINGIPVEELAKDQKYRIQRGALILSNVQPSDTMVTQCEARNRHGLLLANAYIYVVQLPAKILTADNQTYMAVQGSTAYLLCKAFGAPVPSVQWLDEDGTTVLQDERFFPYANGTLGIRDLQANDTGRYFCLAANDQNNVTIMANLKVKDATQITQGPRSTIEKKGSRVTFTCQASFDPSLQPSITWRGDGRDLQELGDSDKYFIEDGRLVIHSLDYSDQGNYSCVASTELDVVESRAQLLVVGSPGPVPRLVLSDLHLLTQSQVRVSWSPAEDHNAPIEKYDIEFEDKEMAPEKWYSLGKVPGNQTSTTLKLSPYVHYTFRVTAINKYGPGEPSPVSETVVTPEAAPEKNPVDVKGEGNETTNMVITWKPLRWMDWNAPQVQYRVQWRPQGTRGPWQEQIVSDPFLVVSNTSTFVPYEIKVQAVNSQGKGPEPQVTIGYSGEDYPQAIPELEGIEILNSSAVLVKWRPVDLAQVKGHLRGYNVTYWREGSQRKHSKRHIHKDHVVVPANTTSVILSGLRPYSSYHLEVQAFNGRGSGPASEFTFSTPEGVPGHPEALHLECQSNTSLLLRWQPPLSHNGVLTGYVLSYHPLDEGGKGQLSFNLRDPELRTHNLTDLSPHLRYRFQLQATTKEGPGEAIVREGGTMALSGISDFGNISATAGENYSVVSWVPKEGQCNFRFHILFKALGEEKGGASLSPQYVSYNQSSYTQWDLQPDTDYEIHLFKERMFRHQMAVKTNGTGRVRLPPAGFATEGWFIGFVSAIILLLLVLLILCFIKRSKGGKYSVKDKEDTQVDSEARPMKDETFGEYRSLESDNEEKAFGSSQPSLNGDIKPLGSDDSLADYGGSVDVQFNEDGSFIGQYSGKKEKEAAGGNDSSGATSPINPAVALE
UniProt P11717, sequence (P11717 whole entry): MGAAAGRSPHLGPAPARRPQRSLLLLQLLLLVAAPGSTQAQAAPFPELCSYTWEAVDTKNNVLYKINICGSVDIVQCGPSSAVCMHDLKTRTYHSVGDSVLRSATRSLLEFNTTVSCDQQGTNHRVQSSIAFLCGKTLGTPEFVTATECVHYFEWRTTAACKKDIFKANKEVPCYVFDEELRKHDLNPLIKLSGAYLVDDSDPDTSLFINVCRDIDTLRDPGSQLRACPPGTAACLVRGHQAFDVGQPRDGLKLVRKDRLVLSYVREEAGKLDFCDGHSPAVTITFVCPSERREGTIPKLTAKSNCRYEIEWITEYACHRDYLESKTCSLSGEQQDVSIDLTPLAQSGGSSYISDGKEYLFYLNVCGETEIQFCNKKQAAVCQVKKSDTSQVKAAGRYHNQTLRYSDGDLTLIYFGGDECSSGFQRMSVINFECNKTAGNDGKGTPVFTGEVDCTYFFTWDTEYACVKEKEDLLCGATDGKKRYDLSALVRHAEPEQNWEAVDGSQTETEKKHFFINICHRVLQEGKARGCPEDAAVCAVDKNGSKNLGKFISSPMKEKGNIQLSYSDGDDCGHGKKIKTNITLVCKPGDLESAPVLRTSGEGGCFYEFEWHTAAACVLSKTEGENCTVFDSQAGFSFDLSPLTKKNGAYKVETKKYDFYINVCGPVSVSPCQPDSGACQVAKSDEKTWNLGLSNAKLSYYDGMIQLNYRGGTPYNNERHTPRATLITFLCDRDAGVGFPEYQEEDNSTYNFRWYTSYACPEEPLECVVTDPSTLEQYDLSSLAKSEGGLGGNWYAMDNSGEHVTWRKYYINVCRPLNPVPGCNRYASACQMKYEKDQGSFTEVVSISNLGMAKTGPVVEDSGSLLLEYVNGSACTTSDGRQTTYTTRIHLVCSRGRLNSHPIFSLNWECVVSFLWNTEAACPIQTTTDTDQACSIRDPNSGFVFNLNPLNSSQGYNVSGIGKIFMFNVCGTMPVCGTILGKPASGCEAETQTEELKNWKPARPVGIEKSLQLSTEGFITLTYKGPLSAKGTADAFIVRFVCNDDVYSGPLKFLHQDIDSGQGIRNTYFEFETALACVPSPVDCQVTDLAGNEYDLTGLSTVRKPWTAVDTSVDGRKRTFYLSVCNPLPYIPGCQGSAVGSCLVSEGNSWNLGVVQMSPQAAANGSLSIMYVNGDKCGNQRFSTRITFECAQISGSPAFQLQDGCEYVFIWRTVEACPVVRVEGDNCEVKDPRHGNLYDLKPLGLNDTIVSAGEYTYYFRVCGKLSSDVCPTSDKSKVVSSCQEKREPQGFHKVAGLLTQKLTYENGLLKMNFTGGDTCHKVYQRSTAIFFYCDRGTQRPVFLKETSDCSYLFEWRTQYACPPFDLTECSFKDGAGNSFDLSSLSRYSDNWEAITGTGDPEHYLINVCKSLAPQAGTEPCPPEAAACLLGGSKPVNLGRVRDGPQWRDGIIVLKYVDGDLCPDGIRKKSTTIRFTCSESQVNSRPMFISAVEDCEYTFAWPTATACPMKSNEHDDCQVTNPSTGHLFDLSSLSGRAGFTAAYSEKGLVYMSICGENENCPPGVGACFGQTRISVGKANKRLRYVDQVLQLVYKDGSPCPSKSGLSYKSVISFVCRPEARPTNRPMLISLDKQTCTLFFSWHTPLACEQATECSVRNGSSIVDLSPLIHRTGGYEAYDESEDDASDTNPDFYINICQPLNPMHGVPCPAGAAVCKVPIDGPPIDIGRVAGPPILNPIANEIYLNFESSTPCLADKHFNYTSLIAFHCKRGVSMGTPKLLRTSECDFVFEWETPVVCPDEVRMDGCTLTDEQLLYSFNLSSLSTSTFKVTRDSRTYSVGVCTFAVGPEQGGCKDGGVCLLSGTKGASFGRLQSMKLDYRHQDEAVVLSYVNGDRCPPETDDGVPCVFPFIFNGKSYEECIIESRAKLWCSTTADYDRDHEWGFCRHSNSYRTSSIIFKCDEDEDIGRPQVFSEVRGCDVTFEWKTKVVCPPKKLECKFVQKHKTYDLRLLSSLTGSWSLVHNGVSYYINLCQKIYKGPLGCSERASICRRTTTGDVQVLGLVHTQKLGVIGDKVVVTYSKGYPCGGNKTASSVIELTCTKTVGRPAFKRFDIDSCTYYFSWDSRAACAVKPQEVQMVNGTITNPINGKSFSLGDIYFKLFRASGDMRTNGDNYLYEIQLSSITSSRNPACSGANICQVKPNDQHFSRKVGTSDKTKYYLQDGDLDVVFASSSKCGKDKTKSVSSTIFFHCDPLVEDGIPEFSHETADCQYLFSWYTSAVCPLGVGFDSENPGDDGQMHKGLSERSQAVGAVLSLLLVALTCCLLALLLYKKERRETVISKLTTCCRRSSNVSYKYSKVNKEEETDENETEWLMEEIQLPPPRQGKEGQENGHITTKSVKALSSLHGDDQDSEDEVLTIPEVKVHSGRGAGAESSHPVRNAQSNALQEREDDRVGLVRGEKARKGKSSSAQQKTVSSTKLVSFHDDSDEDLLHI
UniProt P26639, sequence (P26639 whole entry): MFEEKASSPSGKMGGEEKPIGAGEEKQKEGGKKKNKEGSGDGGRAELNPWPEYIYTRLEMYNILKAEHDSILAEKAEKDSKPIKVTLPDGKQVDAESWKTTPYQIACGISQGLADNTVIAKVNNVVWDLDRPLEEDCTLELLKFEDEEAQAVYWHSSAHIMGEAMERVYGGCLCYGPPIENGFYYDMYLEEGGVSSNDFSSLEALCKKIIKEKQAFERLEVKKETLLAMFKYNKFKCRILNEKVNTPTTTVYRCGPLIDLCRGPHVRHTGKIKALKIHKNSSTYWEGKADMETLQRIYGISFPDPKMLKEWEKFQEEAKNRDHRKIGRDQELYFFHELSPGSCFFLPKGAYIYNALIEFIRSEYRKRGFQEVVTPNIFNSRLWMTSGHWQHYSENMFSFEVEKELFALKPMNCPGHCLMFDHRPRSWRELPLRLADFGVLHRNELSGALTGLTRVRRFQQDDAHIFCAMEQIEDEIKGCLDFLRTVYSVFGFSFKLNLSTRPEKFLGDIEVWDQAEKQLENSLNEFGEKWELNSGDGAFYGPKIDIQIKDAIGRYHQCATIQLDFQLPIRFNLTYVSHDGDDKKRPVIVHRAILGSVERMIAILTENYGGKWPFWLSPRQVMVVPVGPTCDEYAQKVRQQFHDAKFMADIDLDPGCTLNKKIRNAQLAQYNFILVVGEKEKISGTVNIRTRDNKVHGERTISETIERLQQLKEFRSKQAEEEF
UniProt Q07065, sequence (Q07065 whole entry): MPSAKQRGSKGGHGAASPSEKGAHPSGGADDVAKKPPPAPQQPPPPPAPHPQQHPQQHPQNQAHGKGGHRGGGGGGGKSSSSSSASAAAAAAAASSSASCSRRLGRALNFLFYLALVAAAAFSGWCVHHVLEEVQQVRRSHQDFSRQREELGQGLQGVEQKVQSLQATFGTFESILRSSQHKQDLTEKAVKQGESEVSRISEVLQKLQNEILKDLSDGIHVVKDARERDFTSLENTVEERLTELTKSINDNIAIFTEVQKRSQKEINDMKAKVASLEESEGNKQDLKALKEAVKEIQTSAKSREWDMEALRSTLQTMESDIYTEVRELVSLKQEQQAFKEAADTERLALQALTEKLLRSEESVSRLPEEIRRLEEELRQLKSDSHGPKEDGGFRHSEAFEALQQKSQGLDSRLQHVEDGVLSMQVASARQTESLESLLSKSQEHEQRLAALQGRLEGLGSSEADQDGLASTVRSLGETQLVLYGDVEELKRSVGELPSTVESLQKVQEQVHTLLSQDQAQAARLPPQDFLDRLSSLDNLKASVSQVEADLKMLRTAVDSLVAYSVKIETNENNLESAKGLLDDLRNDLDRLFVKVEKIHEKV

| Target | lysine labeling ratio R10:1 |
| --- | --- |
| NPR3 (lysine site: K208) (UniProt P17342) | 5.04 (inactive) |
| FLNB (lysine site: K1780) (UniProt O75369) | 2.69 (inactive) |
| L1CAM (lysine site: K531) (UniProt P32004) | 7.51 (inactive) |
| UniProt P14618 (lysine site: K247) | 3 (inactive) |
| TALDO1 (lysine site: K321) (UniProt P37837) | 0.79 (active) |
| CDV3 (lysine site: K15) (UniProt Q9UKY7) | 2.4 (inactive) |
| MYH9 (lysine site: K1754) (UniProt P35579) | 3.66 (inactive) |
| UniProt P62826 (lysine site: K99) | 2.78 (inactive) |
| S100A11 (lysine site: K55) (UniProt P31949) | 1.54 (active) |
| PFKP (lysine site: K109) (UniProt Q01813) | 1.5 (active) |
| ITGA1 (lysine site: K291) (UniProt P56199) | 7.48 (inactive) |
| PTGFRN (lysine site: K435) (UniProt Q9P2B2) | 5.47 (inactive) |
| TNKS1BP1 (lysine site: K1680) (UniProt Q9C0C2) | 2.22 (inactive) |
| CKAP4 (lysine site: K191) (UniProt Q07065) | 2.86 (inactive) |
| UniProt Q15046 (lysine site: K479) | 1.78 (active) |
| PLXNA3 (lysine site: K622) (UniProt P51805) | 1.94 (active) |
| MLEC (lysine site: K85) (UniProt Q14165) | 2.36 (inactive) |
| UniProt Q13275 (lysine site: K239) | 1.5 (active) |
| MYO1C (lysine site: K667) (UniProt O00159) | 2.86 (inactive) |
| CHCHD3 (lysine site: K86) (UniProt Q9NX63) | 0.99 (active) |

| Target | lysine labeling ratio R10:1 |
| --- | --- |
| UniProt Q8N441 (lysine site: K218) | 1.33 (active) |
| IGF2R (lysine site: K2197) (UniProt P11717) | 8.12 (inactive) |
| ACTN4 (lysine site: K760) (UniProt O43707) | 4.05 (inactive) |
| CDCP1 (lysine site: K396) (UniProt Q9H5V8) | 0.987 (active) |
| L1CAM (lysine site: K378) (UniProt P32004) | 14 (inactive) |
| EEF2 (lysine site: K445) (UniProt P13639) | 2.7 (inactive) |
| CCT5 (lysine site: K392) (UniProt P48643) | 2.73 (inactive) |
| SLC25A13 (lysine site: K487) (UniProt Q9UJS0) | 4.12 (inactive) |
| ANXA3 (lysine site: K154) (UniProt P12429) | 3.32 (inactive) |
| UniProt P05787 (lysine site: K11) | 6.14 (inactive) |
| CDK5 (lysine site: K33) (UniProt Q00535) | 6.8 (inactive) |
| CFL1 (lysine site: K164) (UniProt P23528) | 4.91 (inactive) |
| TFRC (lysine site: K585) (UniProt P02786) | 4.53 (inactive) |
| TLN1 (lysine site: K147) (UniProt Q9Y490) | 1.5 (active) |
| CD97 (lysine site: K483) (UniProt P48960) | 5.15 (inactive) |
| UniProt P62826 (lysine site: K134) | 4.19 (inactive) |
| IGF1R (lysine site: K47) (UniProt P08069) | 3.62 (inactive) |
| UniProt P26639 (lysine site: K319) | 2.46 (inactive) |
| EIF2S3 (lysine site: K70) (UniProt P41091) | 3.79 (inactive) |
| SLC25A5 (lysine site: K105) (UniProt P05141) | 6.97 (inactive) |
